Drawing on PubChem BioAssay (Tox21), this text covers Potency for 31 molecules.

Results filed as inconclusive are left out. Where a call stands in place of a potency, no number is given. Calls of active or inactive are those of the source. Unless noted, the call rests on the fitted dose curve; in most records, active means well fitted curve in the direction sought with a large enough effect in the repeat runs; inconclusive means weak or mixed curves; inactive means no such curve, though single readings can be large; an effect the other way counts as inactive or inconclusive.

Test system in one assay: not listed separately
Kind of assay: qHTS assay to identify small molecule antagonists of the thyroid receptor (TR) signaling pathway - cell viability counter screen (AID 743064). Further: nearly all actives have a fitted effect of over 50% in size. Further: potency means the concentration at half of the fitted maximal effect. The following applies: GH3.TRE-Luc viability, CellTiter-Fluor, 24 h; series mostly up to 70.3 µM. A digest of the protocol: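 In-well cytotoxicity read by CellTiter-Fluor (30 min, 37 C) following 23.5 h exposure of GH3 cells bearing a TRE-luciferase sensor. Compounds were added alongside 1 nM (final) T3 to drive TR transactivation.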
With `O=S(=O)(Cl)Cl`, the Potency result was “inactive”. As for `COC(=O)Cc1ccccc1`, the Potency entry is “inactive”. The same measure, in the same setting: the result for `CCOP(=O)(SC(C)CC)N1CCSC1=O` (stereo not given) reads “inactive”. In the case of `CC1(C)CC(=O)CC(C)(C)N1[O]`, the Potency entry was “inactive”. For the molecule `NC(=S)c1c(Cl)cccc1Cl`, the Potency result was “inactive”. Still for that read-out and setting: the result for `C[C@H](N)[C@H](O)c1ccc(O)c(O)c1` reads 26.6 µM (active); that for `O=C(NC(=O)c1cc(F)c(F)cc1Cl)Nc1cc(F)ccc1N1CCC(C(=O)O)CC1`, “inactive”. Still for that read-out and setting: the result for `C[C@H]1[C@@H]2Cc3ccc(O)cc3[C@@]1(C)CCN2C` reads “inactive”.

Test system in a further assay: not listed separately
Nature of the assay: qHTS assay to identify small molecule antagonists of the thyroid receptor (TR) signaling pathway (AID 743065). Further: nearly all actives have a fitted effect of over 55% in size. Further: potency means the concentration at half of the fitted maximal effect. Particulars: GH3.TRE-Luc, T3-stimulated luciferase inhibition, 23.5 h; series mostly up to 70.3 µM. In a few lines:
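GH3.TRE-Luc rat pituitary cells (two TREs driving luciferase) were dosed with compound, then stimulated with 1 nM T3 (final) for 23.5 h at 37 C. ONE-Glo luminescence was the read-out, with CellTiter-Fluor fluorescence as the cytotoxicity counter-screen.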
A general note: In qHTS, concentration-response curves come from the screen itself.
With `CCOC(=O)NC(O)C(Cl)(Cl)Cl` (stereo not given), the Potency result was “inactive”. Regarding `CC(Cc1ccccc1)NCc1ccccc1Cl` (stereo not given), the Potency result was “inactive”. Turning to `O=C(N/N=C/c1ccc([N+](=O)[O-])o1)c1cc([N+](=O)[O-])cc([N+](=O)[O-])c1O`, the Potency result was “inactive”.

As to `C=CC(=O)OCC`, the Potency result is “inactive”. On the same count and under the same terms, the result for `CC(Oc1cccc(Cl)c1)C(=O)O` (stereo not given) reads “inactive”; that for `CCC(C)(C)O`, “inactive”; that for `CC(Cl)C(=O)O` (stereo not given), “inactive”.

Regarding `CC(=O)NNc1ccccc1`, the Potency was 4.82 µM (active). Still for that read-out and setting: the same measure for `C[N+]1(CCF)[C@@H]2CC[C@H]1CC(OC(=O)C(O)(c1ccccc1)c1ccccc1)C2` (stereo not given in full): “inactive”; for `CC(C)C1(C)N=C(c2ncccc2C(=O)O)NC1=O` (stereo not given): “inactive”. The same measure, in the same setting: the same measure for `CCOC(=O)c1cncn1C(C)c1ccccc1` (stereo not given): “inactive”; for `O=S(=O)(c1ccccc1)c1ccccc1`: “inactive”; for `CC(C)(C)NCC(O)c1cc(Cl)c(N)c(C(F)(F)F)c1` (stereo not given): “inactive”. Still for that read-out and setting: the result for `CCOc1cccc(C2(N3CCN(c4ccccc4)CC3)CCC(C)CC2)c1` (stereo not given) reads “inactive”; that for `N#CC(C#N)=Cc1ccc(O)c(O)c1`, 26.6 µM (active); that for `C=CC(C)(CCC=C(C)C)OC(=O)c1ccccc1N` (stereo not given), “inactive”.

As for `CCCCCCCCCCCCCCCl`, the Potency result was “inactive”.

For `Cc1nc(N(C)C)nc(OC(=O)N(C)C)c1C`, the Potency result is “inactive”.

The subject of another assay is thyroid hormone receptor (rat, GH3 cells). Kind of assay: qHTS assay to identify small molecule agonists of the thyroid receptor (TR) signaling pathway (AID 743066; calls by dose curve). Particulars: GH3.TRE-Luc cells, TR agonist luciferase, 24 h; series mostly up to 83.9 µM.
For the molecule `CCOC(=O)NC(O)C(Cl)(Cl)Cl` (stereo not given), the Potency entry was “inactive”. Still for that read-out and setting: the same measure for `O=C(O)C(F)(F)C(F)(F)C(F)(F)C(F)(F)C(F)(F)C(F)(F)C(F)(F)C(F)(F)F`: “inactive”; for `CC(Cc1ccccc1)NCc1ccccc1Cl` (stereo not given): “inactive”; for `O=C(N/N=C/c1ccc([N+](=O)[O-])o1)c1cc([N+](=O)[O-])cc([N+](=O)[O-])c1O`: “inactive”. The same measure, in the same setting: the same measure for `C=CC(=O)OCC`: “inactive”; for `CC(Oc1cccc(Cl)c1)C(=O)O` (stereo not given): “inactive”. Same read-out and setting: the same measure for `CCC(C)(C)O`: “inactive”; for `CC(Cl)C(=O)O` (stereo not given): “inactive”. As for `C=CCN1C[C@H](C)N([C@H](c2ccc(C(=O)N(CC)CC)cc2)c2cccc(OC)c2)C[C@H]1C`, the Potency result was “inactive”. The same measure, in the same setting: the same measure for `CC(=O)NNc1ccccc1`: “inactive”. On the same count and under the same terms, the result for `C[N+]1(CCF)[C@@H]2CC[C@H]1CC(OC(=O)C(O)(c1ccccc1)c1ccccc1)C2` (stereo not given in full) reads “inactive”; that for `CC(C)C1(C)N=C(c2ncccc2C(=O)O)NC1=O` (stereo not given), “inactive”; that for `CCOC(=O)c1cncn1C(C)c1ccccc1` (stereo not given), “inactive”. Regarding `O=S(=O)(c1ccccc1)c1ccccc1`, the Potency entry was “inactive”. On the same count and under the same terms, the same measure for `CC(C)(C)NCC(O)c1cc(Cl)c(N)c(C(F)(F)F)c1` (stereo not given): “inactive”; for `CCOc1cccc(C2(N3CCN(c4ccccc4)CC3)CCC(C)CC2)c1` (stereo not given): “inactive”.

Regarding `N#CC(C#N)=Cc1ccc(O)c(O)c1`, the Potency entry was “inactive”.

Consider `C=CC(C)(CCC=C(C)C)OC(=O)c1ccccc1N` (stereo not given), for which the Potency entry is “inactive”.

As to `CCCCCCCCCCCCCCCl`, the Potency result was “inactive”. Still for that read-out and setting: the result for `CN1C(=O)CN=C(c2ccccc2)c2cc([N+](=O)[O-])ccc21` reads “inactive”. `NCCc1cc(O)c(O)cc1O`: the Potency entry is “inactive”. On the same count and under the same terms, the result for `CCCN(CCC)C(=O)Cc1c(-c2ccc(Cl)cc2)nc2ccc(Cl)cn12` reads “inactive”.

Turning to `Cc1nc(N(C)C)nc(OC(=O)N(C)C)c1C`, the Potency result is “inactive”. On the same count and under the same terms, the result for `C[C@H]1[C@@H]2Cc3ccc(O)cc3[C@@]1(C)CCN2C` reads “inactive”.
